# Laboratory results from article PMC9911399, “Two distinct binding modes provide the RNA-binding protein RbFox with extraordinary sequence specificity”.
# Changes are numbered by the printed parent chain; changes in the protein carry UniProt numbers. Over roughly 16,000 sequences, “ka relative to ugcaugu” has its median near 0.096; the highest 2% begin near 0.35. This excerpt belongs to a sample that is enriched for the highest values.
# T1: RBFOX1 RRM RbFoxmut (Fox-RRM*) (Homo sapiens, UniProt Q9NWB1 109-208, R118D;E147R;N151S;E152T)
# T1 sequence: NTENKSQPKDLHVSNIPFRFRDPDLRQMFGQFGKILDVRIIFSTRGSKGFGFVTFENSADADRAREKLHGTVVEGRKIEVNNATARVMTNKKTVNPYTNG
# B1: UGGUGUC (DNA:RNA)
# RNA: GGGAGACCGGAAUUCAGAUUGUCCUGGUGUCUUAAAUCCCGUCGUAGCCACCA
# DNA 1: CAATCTGAATTCCGGTCTCCC
# DNA 2: TGGTGGCTACGACGGGATT
# B2: AAUUGGG (DNA:RNA)
# RNA: B1 RNA with U25A, G26A, G27U, U30G, C31G
# DNA 1: CAATCTGAATTCCGGTCTCCC
# DNA 2: TGGTGGCTACGACGGGATT
# B3: UGUUGGC (DNA:RNA)
# RNA: B1 RNA with G27U, U30G
# DNA 1: CAATCTGAATTCCGGTCTCCC
# DNA 2: TGGTGGCTACGACGGGATT
# B4: GUUAACC (DNA:RNA)
# RNA: B1 RNA with U25G, G26U, G27U, U28A, G29A, U30C
# DNA 1: CAATCTGAATTCCGGTCTCCC
# DNA 2: TGGTGGCTACGACGGGATT
# B5: UUCCCAG (DNA:RNA)
# RNA: B1 RNA with G26U, G27C, U28C, G29C, U30A, C31G
# DNA 1: CAATCTGAATTCCGGTCTCCC
# DNA 2: TGGTGGCTACGACGGGATT
# B6: GUUACAG (DNA:RNA)
# RNA: GGGAGACCGGAAUUCAGAUUGUCCGUUACAGUUAAAUCCCGUCGUAGCCACCA
# DNA 1: CAATCTGAATTCCGGTCTCCC
# DNA 2: TGGTGGCTACGACGGGATT
# B7: GUUCAGG (DNA:RNA)
# RNA: B6 RNA with A28C, C29A, A30G
# DNA 1: CAATCTGAATTCCGGTCTCCC
# DNA 2: TGGTGGCTACGACGGGATT
# B8: AGGUUCG (DNA:RNA)
# RNA: B1 RNA with U25A, G29U, U30C, C31G
# DNA 1: CAATCTGAATTCCGGTCTCCC
# DNA 2: TGGTGGCTACGACGGGATT
# B9: GUCCAGG (DNA:RNA)
# RNA: B6 RNA with U27C, A28C, C29A, A30G
# DNA 1: CAATCTGAATTCCGGTCTCCC
# DNA 2: TGGTGGCTACGACGGGATT
# B10: ACCAGGU (DNA:RNA)
# RNA: B6 RNA with G25A, U26C, U27C, C29G, A30G, G31U
# DNA 1: CAATCTGAATTCCGGTCTCCC
# DNA 2: TGGTGGCTACGACGGGATT
# B11: AGGUUUG (DNA:RNA)
# RNA: B1 RNA with U25A, G29U, C31G
# DNA 1: CAATCTGAATTCCGGTCTCCC
# DNA 2: TGGTGGCTACGACGGGATT
# B12: AGGUUGU (DNA:RNA)
# RNA: B1 RNA with U25A, G29U, U30G, C31U
# DNA 1: CAATCTGAATTCCGGTCTCCC
# DNA 2: TGGTGGCTACGACGGGATT
# B13: AGCGAUU (DNA:RNA)
# RNA: B1 RNA with U25A, G27C, U28G, G29A, C31U
# DNA 1: CAATCTGAATTCCGGTCTCCC
# DNA 2: TGGTGGCTACGACGGGATT
# B14: CUCACAU (DNA:RNA)
# RNA: B6 RNA with G25C, U27C, G31U
# DNA 1: CAATCTGAATTCCGGTCTCCC
# DNA 2: TGGTGGCTACGACGGGATT
# B15: AUGCAGC (DNA:RNA)
# RNA: B1 RNA with U25A, G26U, U28C, G29A, U30G
# DNA 1: CAATCTGAATTCCGGTCTCCC
# DNA 2: TGGTGGCTACGACGGGATT
# B16: AGUCCCU (DNA:RNA)
# RNA: B6 RNA with G25A, U26G, A28C, A30C, G31U
# DNA 1: CAATCTGAATTCCGGTCTCCC
# DNA 2: TGGTGGCTACGACGGGATT
# B17: GAAGUCC (DNA:RNA)
# RNA: B6 RNA with U26A, U27A, A28G, C29U, A30C, G31C
# DNA 1: CAATCTGAATTCCGGTCTCCC
# DNA 2: TGGTGGCTACGACGGGATT
# B18: UGCCAGA (DNA:RNA)
# RNA: B1 RNA with G27C, U28C, G29A, U30G, C31A
# DNA 1: CAATCTGAATTCCGGTCTCCC
# DNA 2: TGGTGGCTACGACGGGATT
# B19: UUGUUGG (DNA:RNA)
# RNA: B1 RNA with G26U, G29U, U30G, C31G
# DNA 1: CAATCTGAATTCCGGTCTCCC
# DNA 2: TGGTGGCTACGACGGGATT
# B20: GUCGUGG (DNA:RNA)
# RNA: B6 RNA with U27C, A28G, C29U, A30G
# DNA 1: CAATCTGAATTCCGGTCTCCC
# DNA 2: TGGTGGCTACGACGGGATT
# B21: UCCUUGG (DNA:RNA)
# RNA: B1 RNA with G26C, G27C, G29U, U30G, C31G
# DNA 1: CAATCTGAATTCCGGTCTCCC
# DNA 2: TGGTGGCTACGACGGGATT
# B22: GUGGUUG (DNA:RNA)
# RNA: B6 RNA with U27G, A28G, C29U, A30U
# DNA 1: CAATCTGAATTCCGGTCTCCC
# DNA 2: TGGTGGCTACGACGGGATT
# B23: GUGGUGG (DNA:RNA)
# RNA: B6 RNA with U27G, A28G, C29U, A30G
# DNA 1: CAATCTGAATTCCGGTCTCCC
# DNA 2: TGGTGGCTACGACGGGATT
# B24: UUGGUUG (DNA:RNA)
# RNA: B1 RNA with G26U, U28G, G29U, C31G
# DNA 1: CAATCTGAATTCCGGTCTCCC
# DNA 2: TGGTGGCTACGACGGGATT
# Target: T1, RBFOX1 RRM RbFoxmut (Fox-RRM*)
# Assay: EMSA; HiTS-Eq, 1 nM pool, 10 min; buffer printed only for the single-RNA assays: 10 mM Tris pH 7.5, 150 mM NaCl, 3.4 mM EDTA, 0.001% NP-40, 30 C
# Settings: tags: His6 N-terminal (pET28a); label: 5' 32P
# Procedure, shortened: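 Purified RbFox RRM, wild type or mutant, was incubated for 10 min in 50 µL with 1 nM of a 5′-radiolabelled RNA pool carrying 7 randomized nucleotides, whose flanks were annealed to DNA oligonucleotides, over a series of increasing protein concentrations. Unbound RNA was resolved on 8% native PAGE, cut out, reverse-transcribed, barcoded by PCR and sequenced on an Illumina HiSeq 2500. Relative association constants were derived from changes in read counts for each RNA species versus the control reaction and normalised to the cognate motif.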
row,Binder,binding signal
1,B1,0.281 KA relative to UGCAUGU
2,B2,0.0731 KA relative to UGCAUGU
3,B3,0.0854 KA relative to UGCAUGU
4,B4,0.0736 KA relative to UGCAUGU
5,B5,0.103 KA relative to UGCAUGU
6,B6,0.114 KA relative to UGCAUGU
7,B7,0.0776 KA relative to UGCAUGU
8,B8,0.357 KA relative to UGCAUGU
9,B9,0.0991 KA relative to UGCAUGU
10,B10,0.11 KA relative to UGCAUGU
11,B11,0.525 KA relative to UGCAUGU
12,B12,0.332 KA relative to UGCAUGU
13,B13,0.072 KA relative to UGCAUGU
14,B14,0.0911 KA relative to UGCAUGU
15,B15,0.106 KA relative to UGCAUGU
16,B16,0.0659 KA relative to UGCAUGU
17,B17,0.0491 KA relative to UGCAUGU
18,B18,0.116 KA relative to UGCAUGU
19,B19,0.117 KA relative to UGCAUGU
20,B20,0.112 KA relative to UGCAUGU
21,B21,0.0776 KA relative to UGCAUGU
22,B22,0.737 KA relative to UGCAUGU
23,B23,0.15 KA relative to UGCAUGU
24,B24,0.65 KA relative to UGCAUGU
